# Active and inactive are the calls of the source.
# Tests used:
# [1] = system: Human papillomavirus type 1a protein E7 (residues 44-93); assay: HPV1a E7 fragment binders on microarrays, primary screen, biochemical, small-molecule microarray, residues 44-93, 635 nm fluorescence (AID 1108); conditions: small-molecule microarray binding, fluorescence 635 nm; higher = more signal;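 further: E7 fragment applied at 1 µg/mL in TBST for 1 h at 4 C; score combines spot fluorescence with its signal to noise ratio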
# [2] = modulators of HCV replicon luciferase signal, primary screen, HCV replication inhibitor project, Huh7 cells, luciferase reporter (AID 1109); conditions: 48 h, higher = more signal;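 further: huh7 hepatoma cells harbouring a luciferase neomycin HCV replicon reporter; luciferase luminescence as measure of HCV replicon replication; test concentration not given here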
# [3] = target: Left-right determination factor 2 (Homo sapiens) (UniProt O00292); assay: LEFTY2 binders on small-molecule microarrays, primary screen, biochemical, small-molecule microarray, 635 nm fluorescence scan (AID 1110); conditions: LEFTY2 binding, higher = more signal
# Left-right determination factor 2 (Homo sapiens), sequence (O00292 whole entry, looked up): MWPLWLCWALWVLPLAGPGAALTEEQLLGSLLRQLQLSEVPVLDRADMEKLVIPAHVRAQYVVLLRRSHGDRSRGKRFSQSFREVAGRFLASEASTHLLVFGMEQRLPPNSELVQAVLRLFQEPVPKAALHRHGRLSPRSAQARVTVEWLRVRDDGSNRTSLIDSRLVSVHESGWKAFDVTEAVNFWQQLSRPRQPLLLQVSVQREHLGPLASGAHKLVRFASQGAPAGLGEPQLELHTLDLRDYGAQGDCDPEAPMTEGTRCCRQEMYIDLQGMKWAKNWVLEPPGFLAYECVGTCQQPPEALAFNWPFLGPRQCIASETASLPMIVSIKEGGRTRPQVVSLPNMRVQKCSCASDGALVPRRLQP
# [4] = target: Calmodulin-1 (Homo sapiens) (UniProt P0DP23); assay: CALM1 binders on microarrays, EGTA buffer, profiling panel, biochemical, small-molecule microarray, Cy5-labelled CALM1 (AID 1111); conditions: Cy5-CALM1 binding fluorescence, higher = more signal;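 further: labelled calmodulin applied in Tris saline Tween buffer holding calcium plus EGTA and DTT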
# [5] = target: Calmodulin-1 (Homo sapiens) (UniProt P0DP23); assay: calcium-bound CALM1 binders on microarrays, profiling panel, artefact control for SMM control-protein annotation, biochemical, small-molecule microarray, Cy5-labelled CALM1, plus calcium (AID 1112); conditions: Cy5-CALM1 binding fluorescence, higher = more signal;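 further: score merges spot fluorescence with signal to noise from triplicate slides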
# [6] = small-molecule microarray binders of probe aWnt5a, primary screen, biochemical, biotinylated probe, 635/667 nm fluorescence (AID 1113); conditions: higher = more signal;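 further: score merges 667 nm fluorescence intensity with signal-to-noise per printed feature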
# [7] = small-molecule microarray binders of probe aShh, primary screen, biochemical, biotinylated probe, 635/667 nm fluorescence (AID 1114); conditions: higher = more signal;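 further: probe is biotin-labelled aShh protein from a stem cell growth factor screen; measures binding of labelled protein to compounds printed on the slide; score merges feature fluorescence at 667 nm with signal-to-noise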
# [8] = small-molecule microarray binders of probe aNog, primary screen, biochemical, biotinylated probe, 635/667 nm fluorescence (AID 1115); conditions: higher = more signal;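 further: probe is biotinylated aNog protein used at 0.15 µg/mL for 1 h at 4 C; z-score combines 667 nm fluorescence of each spot with its signal to noise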
# [9] = target: Torsin-1A-interacting protein 1 (Homo sapiens) (UniProt Q5JTV8); assay: LAP1 binders from COS7 cell lysate, primary screen, small-molecule microarray, 635/667 nm fluorescence (AID 1116); conditions: COS7-hLAP1 lysate binding, 635 nm fluorescence, higher = more signal
# Torsin-1A-interacting protein 1 (Homo sapiens), sequence (Q5JTV8 whole entry, looked up): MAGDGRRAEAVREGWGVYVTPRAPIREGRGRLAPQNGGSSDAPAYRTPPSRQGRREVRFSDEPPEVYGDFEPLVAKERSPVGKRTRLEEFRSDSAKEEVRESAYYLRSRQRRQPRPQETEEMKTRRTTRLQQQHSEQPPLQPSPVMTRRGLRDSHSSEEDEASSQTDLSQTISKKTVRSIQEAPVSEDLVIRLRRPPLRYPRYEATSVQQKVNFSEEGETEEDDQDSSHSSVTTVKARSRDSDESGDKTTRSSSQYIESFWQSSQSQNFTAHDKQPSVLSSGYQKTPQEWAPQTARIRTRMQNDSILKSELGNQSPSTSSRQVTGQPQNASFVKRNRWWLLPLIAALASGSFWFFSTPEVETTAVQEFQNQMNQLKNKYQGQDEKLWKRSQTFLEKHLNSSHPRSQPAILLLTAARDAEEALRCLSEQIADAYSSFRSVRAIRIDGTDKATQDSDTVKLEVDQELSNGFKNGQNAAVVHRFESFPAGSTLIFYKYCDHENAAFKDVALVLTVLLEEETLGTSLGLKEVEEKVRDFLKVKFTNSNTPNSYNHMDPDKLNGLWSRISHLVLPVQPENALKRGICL
# [10] = target: Alpha-bungarotoxin (Bungarus multicinctus) (UniProt P60615); assay: alpha-bungarotoxin binders on microarray, profiling panel, artefact control for SMM control protein annotation, biochemical, small-molecule microarray, Alexa647 label, 635/667 nm fluorescence (AID 1117); conditions: alpha-BTX-A647 binding fluorescence, higher = more signal
# Alpha-bungarotoxin (Bungarus multicinctus), sequence (P60615 whole entry, looked up): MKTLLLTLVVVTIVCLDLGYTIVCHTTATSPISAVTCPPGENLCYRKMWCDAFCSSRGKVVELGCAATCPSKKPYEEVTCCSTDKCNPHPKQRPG
# Albumin (Bos taurus) = Albumin (Bos taurus) (UniProt P02769); assay: bovine serum albumin binders on microarray, profiling panel, artefact control for SMM control protein annotation, biochemical, small-molecule microarray, Alexa647 label, 635/667 nm fluorescence (AID 1118); conditions: BSA-A647 binding, fluorescence 635 nm, higher = more signal;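 further: score merges 667 nm emission intensity and signal-to-noise per printed compound spot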
# Albumin (Bos taurus), sequence (P02769 whole entry, looked up): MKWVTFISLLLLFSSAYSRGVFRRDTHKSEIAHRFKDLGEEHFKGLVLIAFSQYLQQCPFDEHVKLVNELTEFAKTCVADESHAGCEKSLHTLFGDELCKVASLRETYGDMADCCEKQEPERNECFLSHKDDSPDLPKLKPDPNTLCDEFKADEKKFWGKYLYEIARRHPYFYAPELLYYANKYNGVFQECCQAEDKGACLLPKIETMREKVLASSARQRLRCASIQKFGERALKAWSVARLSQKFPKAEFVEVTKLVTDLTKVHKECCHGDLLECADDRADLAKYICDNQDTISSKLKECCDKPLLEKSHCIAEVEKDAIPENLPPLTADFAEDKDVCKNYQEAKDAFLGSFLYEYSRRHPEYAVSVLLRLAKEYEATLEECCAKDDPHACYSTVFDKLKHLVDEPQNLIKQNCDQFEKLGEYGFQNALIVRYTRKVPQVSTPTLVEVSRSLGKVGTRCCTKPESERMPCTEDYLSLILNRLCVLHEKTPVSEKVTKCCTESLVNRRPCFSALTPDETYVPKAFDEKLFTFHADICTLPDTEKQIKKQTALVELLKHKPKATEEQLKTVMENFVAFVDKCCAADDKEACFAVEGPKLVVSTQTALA
# [11] = small-molecule microarray binders of probe aXIP, primary screen, biochemical, NeuroSMM set, 635/667 nm fluorescence (AID 1119); conditions: higher = more signal, called active from +8 up or from −8 down;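 further: probe is the protein aXip251-270 applied at 1 µg/mL to compound-printed slides; binding of probe to printed compounds measured as 667 nm fluorescence plus signal to noise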
# [12] = small-molecule binders of probe aNOTCH3, primary screen, biochemical, small-molecule microarray, 635/667 nm fluorescence (AID 1120); conditions: higher = more signal;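 further: probe is a biotin-tagged antibody raised against NOTCH3 rather than NOTCH3 protein; score merges spot fluorescence near 667 nm with spot signal to noise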
# [13] = small-molecule binders of probe aNOTCH2, primary screen, biochemical, small-molecule microarray, 635/667 nm fluorescence (AID 1121); conditions: higher = more signal;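 further: score merges feature fluorescence read at 667 nm with its signal to noise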
# [14] = target: Carbonic anhydrase 2 (Homo sapiens) (UniProt P00918); assay: CAII small-molecule binders, profiling panel, biochemical, small-molecule microarray, Alexa647-labelled CAII (AID 1122); conditions: CAII-A647 binding fluorescence, higher = more signal
# [15] = COS7 lysate on small-molecule microarray, probe aHis, 635 nm (AID 1123); conditions: COS7 cell lysate, fluorescence, higher = more signal;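 further: z-score combines 667nm fluorescence intensity with signal-to-noise per printed compound spot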
# [16] = compound binding in COS7 lysate, probe aLAP1, primary screen, cell lysate, small-molecule microarray (AID 1124); conditions: probe aLAP1, fluorescence, higher = more signal;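 further: lysate comes from COS7 cells expressing LAP1 and is applied at 0.3 µg/mL; score merges spot fluorescence near 667 nm with signal-to-noise over triplicate slides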
# Sam68 (KHDRBS1) = assay: Sam68 small-molecule binders, primary screen, biochemical, small-molecule microarray, 635 nm fluorescence (AID 1125); conditions: small-molecule microarray binding, higher = more signal;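 further: score merges 667 nm channel intensity with signal to noise over triplicate slides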
# [17] = system: Chordin-like protein 2 (CHRDL2); assay: CHRDL2 small-molecule binders, primary screen, biochemical, small-molecule microarray, 635 nm fluorescence (AID 1126); conditions: small-molecule microarray binding, fluorescence 635 nm; higher = more signal;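 further: printed compound slides probed with Chrdl2 protein at 4 µg/mL for 1 h at 4 C; score merges 667 nm emission intensity with signal to noise over three replicate slides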
# [18] = target: Concanavalin-A (Canavalia ensiformis) (UniProt P02866); assay: ConA small-molecule binders, primary screen, artefact control for SMM control protein annotation, biochemical, small-molecule microarray, Alexa647 label, 635 nm (AID 1127); conditions: ConA-A647 binding fluorescence, higher = more signal;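 further: z combines 667 nm emission intensity with signal-to-noise across three replicate slides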
# Concanavalin-A (Canavalia ensiformis), sequence (P02866 whole entry, looked up): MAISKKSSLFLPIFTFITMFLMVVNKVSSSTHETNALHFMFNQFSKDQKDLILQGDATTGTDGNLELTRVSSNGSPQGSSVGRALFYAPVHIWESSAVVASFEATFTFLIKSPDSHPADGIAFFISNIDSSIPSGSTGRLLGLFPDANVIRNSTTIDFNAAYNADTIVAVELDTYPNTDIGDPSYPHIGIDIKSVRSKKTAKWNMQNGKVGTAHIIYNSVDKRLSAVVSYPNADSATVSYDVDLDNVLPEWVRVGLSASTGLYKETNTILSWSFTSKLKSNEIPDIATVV
Structure (SMILES),composite z-score [1],z-score [2],composite z-score [3],composite z-score [4],composite z-score [5],composite z-score [6],composite z-score [7],composite z-score [8],composite z-score [9],composite z-score [10],composite z-score (Albumin (Bos taurus)),composite Z-score [11],composite z-score [12],composite z-score [13],composite z-score [14],composite z-score [15],composite z-score [16],composite z-score (Sam68 (KHDRBS1)),composite z-score [17],composite z-score [18]
O=C1c2ccccc2[C@@]2(Cc3ccccc3N(Cc3ccccc3)C2=O)[C@H](c2ccc(CO)cc2)N1Cc1ccccc1C(F)(F)F,-0.648,-0.353,-1.3,-0.457,-0.176,-0.157,0.0684,0.549,0.0154,-0.32,0.811,-0.372 (inactive),-0.128,-0.0705,0.781,1.04,-0.381,-1.31,-1.5,-0.486
C=CCOC(=O)[C@@H]1[C@H]2C(=O)O[C@H](c3ccccc3)[C@H](c3ccccc3)N2[C@H](c2ccc(OCCOC(=O)[C@H]3C[C@H]4C(=O)N[C@@H](CC(C)C)C(=O)N4[C@H]3c3cccc(OCCO)c3)cc2)[C@@]12C(=O)Nc1ccc(I)cc12,1.44,-1.34,0.697,0.896,0.163,-0.0721,0.337,0.0852,0.921,2.52,-0.413,-0.367 (inactive),0.19,-0.0424,0.35,1.48,0.334,1.29,1.04,1.14
COc1cc2c(cc1O)C(c1ccc(CN3CCCC3)cc1)N(Cc1sc3ccccc3c1Cl)CC2 (stereo not given),0.573,-2.57,0.82,0.26,-0.935,-0.0036,-0.0626,0.151,0.0494,0.518,-0.185,0.0786 (inactive),0.0394,-0.0861,0.752,0.415,0.179,-0.209,1.05,1.11
CC(=O)NCCCC[C@@H]1NC(=O)[C@@H]2C[C@H](C(=O)NCCCCCC[N+](C)(C)C)[C@H](c3cccc(OCCO)c3)N2C1=O,1.39,0.625,0.996,-0.145,-0.711,0.158,0.0181,-0.0585,1.05,1.75,-0.384,0.13 (inactive),0.163,-0.0896,0.675,1.53,0.348,1.22,1.13,1.09
COCCOC(=O)N1C(=O)[C@@]2(c3cc(C#CCCO)ccc31)[C@H](C(=O)NC[C@H](O)c1ccccc1)[C@H]1C(=O)O[C@H](c3ccccc3)[C@H](c3ccccc3)N1[C@@H]2c1ccc(OCCO)cc1,1.08,-0.646,0.532,1.09,-0.191,-0.197,-0.23,-0.456,0.274,0.895,0.536,0.192 (inactive),0.264,-0.155,0.581,1.72,0.684,1.3,0.534,1.13
[N-]=[N+]=NCc1ccccc1C[C@]1(C(=O)NCC(O)CO)COC(c2ccc(OCCCO)cc2)=N1 (stereo not given in full),0.912,-1.84,-0.645,2.44,0.911,0.188,-0.0341,1.17,3.34,3.01,1.03,0.621 (inactive),0.0566,0.446,0.8,3.3,1.38,1.12,-1.37,0.954
CN(C)CCCCCCNC(=O)[C@@H]1C[C@@H]2C(=O)N[C@@H](Cc3ccccc3)C(=O)N2[C@@H]1c1cccc(OCCO)c1,1.39,1.73,0.637,-0.345,-0.287,-0.0472,0.0756,0.109,1.93,2.64,-0.0152,0.816 (inactive),0.0715,-0.0793,0.784,2.51,0.142,1.31,0.711,1.11
CCOC(=O)N1C(c2ccc(OCCCO)cc2)=NC(C(=O)OC)N1C(=O)OCC (stereo not given),1.38,-3.72,0.537,1.25,0.127,-0.0685,-0.279,0.0036,0.935,0.439,0.878,-0.363 (inactive),0.183,-0.0326,0.733,1.73,0.626,1.18,-0.105,1.09
Cc1ccc(S[C@]2(C(=O)NCCCN(C)C)CC(=O)N(Cc3ccccc3)[C@@H]2c2ccc(CO)cc2)cc1,-0.364,-1.7,-1.03,-0.676,-0.674,-0.184,-0.145,0.604,1.17,0.75,-0.173,-0.72 (inactive),-0.279,0.027,0.621,0.018,0.973,-0.145,-0.85,-0.785
C=C[C@@H](C)[C@@H](OC(=O)Nc1ccc(OC)cc1)c1ccc(O)c2ccccc12,0.118,-1.84,0.312,-0.27,-0.667,-0.152,-0.223,-0.409,-0.0999,-0.511,0.199,0.725 (inactive),-0.155,-0.183,0.283,0.516,-0.0028,0.349,0.897,0.323
COc1c(C)cc(-c2cc3c(c(-c4ccccc4)n2)[Si](C(C)C)(C(C)C)O[C@H]3c2ccccc2)cc1C,-0.217,-0.526,-0.009,-0.0867,-0.24,-0.006,-0.147,-0.482,0.38,0.614,-0.102,-0.322 (inactive),-0.0343,-0.154,-0.0516,0.0732,-0.325,0.111,0.613,0.124
Cc1c(NC(=O)/C(C#N)=C/C=C/c2ccccc2)c(=O)n(-c2ccccc2)n1C,-0.353,-0.683,0.277,0.193,-0.0357,-0.145,-0.416,-0.49,-0.296,0.754,0.566,0.54 (inactive),0.0859,0.136,0.682,0.811,-0.195,-0.144,0.427,0.802
CC(C)OC(=O)C1=CCC(c2cccc(Cl)c2)O1 (stereo not given),1.07,-2.34,-1.44,0.222,0.45,0.0654,0.16,-0.347,0.0025,0.274,0.569,0.403 (inactive),-0.36,-0.169,0.848,2.72,-0.157,0.649,-1.72,0.417
Oc1ccc2cc[n+](Cc3cccc(OC(F)(F)F)c3)cc2c1,-0.112,-0.114,0.939,-0.582,-0.77,-0.152,0.0515,-0.85,-0.0554,0.266,-0.192,0.587 (inactive),-0.215,-0.117,0.853,1.58,0.0966,-0.28,0.959,0.373

# Source: PubChem BioAssay
